This is part of a sample that, as a whole, favours compounds with a hit. Of some 79,000 tested, about 15% had one in any assay. Unmarked numbers belong to inactive results. Active and inactive are the calls of the source. No stated cut-off is given here; in the data, active means growth inhibition above about 70%; inactive means the rest.
assay: NCI Yeast Anticancer Drug Screen. Data for the rad50 strain (AID 155);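 further: 0% = growth of vehicle-only cultures of the same strain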; details: S. cerevisiae rad50 strain growth inhibition; at 5.0 µM (retest, dose inferred, filed as 0.5); stronger effect = higher value
How it was run: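 Vehicle-treated cultures provide the reference for the growth inhibition reported for compound-exposed, repair-deficient yeast.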

Compared with O=C(O)CCCCCCCCCCOc1ccc(Cl)cc1Cl, CCCCCCCCCCC(NC(C)=O)(C(=O)OCC)C(=O)OCC is lower in growth inhibition: -3% for the first, -9% for the second.

First: C=C(CN1CCCC1)C(=O)c1ccc(OC)cc1
Second: CNC(=O)OCc1c(COC(=O)NC)c(-c2ccc(OC)cc2)n2c1CCC2
The growth inhibition of the first is lower: -6% for the first, 28% for the second.

Compared with CCCCC(=S)N1CCN(c2ccccc2)CC1, CCCCCCCSCc1nc2ccccc2c(C)[n+]1[O-] is higher in growth inhibition: -3% for the first, 2% for the second.

Going from CCN(CC)C(=S)N/N=C/c1cc(OC)ccc1O to CCOC(=O)NN(C(=O)OCC)c1ccc(N=Nc2ccc(OC)cc2)n1C, the growth inhibition rises from -15% to 1%.

First: COc1ccc2c(c1)CN1C(CCC3c4ccccc4NC31)C2 (stereo not given)
Second: COc1ccc2c(c1)C(Br)CCC(Br)C2=O (stereo not given)
The growth inhibition of the first is higher: -17% for the first, -20% for the second.

Going from CCCCC(=O)N/N=C(\C)[C@]1(O)Cc2c(O)c3c(c(O)c2[C@@H](OC2CC(N)C(O)C(C)O2)C1)C(=O)c1c(OC)cccc1C3=O (stereo not given in full) to CNC(=O)NC(c1cc(OC)c(OC)c(OC)c1)c1cc2c(cc1O)OCO2 (stereo not given), the growth inhibition falls from 64% to -15%.

Going from Cc1nc(N)sc1N=Nc1ccc(Cl)cc1Cl to O=c1cc(CSc2ccc(Cl)cc2)occ1O, the growth inhibition falls from 4% to 3%.

Going from O=C(O)c1cc2c3ccccc3sc2c2ccccc12 to O=C(N/C(=C\c1cccc([N+](=O)[O-])c1)c1nc2ccccc2s1)c1ccccc1, the growth inhibition rises from -2% to 36%.

First: Cc1cc(OCCl)ccc1[N+](=O)[O-]
Second: Cc1ccc2c(c1)[n+]([O-])c(N)n[n+]2[O-]
The growth inhibition of the first is lower: -2% for the first, 21% for the second.

First: COC(=O)c1nnc(C(=O)OC)c2c1[nH]c1ccccc12
Second: CCc1cccc(C)c1NC(=O)C(=O)CC(=O)c1ccccc1Cl
The growth inhibition of the first is higher: 4% for the first, 0% for the second.

Compared with O=S(Nc1ccccc1Br)c1ccccc1 (stereo not given), Cc1ccc(O)c(C(C)(C)c2ccccc2)c1 is lower in growth inhibition: -4% for the first, -8% for the second.

Compared with Cc1c2c(c(C)c3c1OC(C)(C)CC3)OC(C)(C)CC2, CC(C)c1ccc2c(c1)CCC1C(C)(C(=O)O)CCCC21C (stereo not given) is higher in growth inhibition: -10% for the first, 11% for the second.

First: CC(=O)c1c2c(cc3c1CC1(C3)Cc3cc4c(c(C(=O)O)c3C1)CCC4)CCC2 (stereo not given)
Second: O=CCCCc1cc2c(cc1Br)CCC2
The growth inhibition of the first is higher: 53% for the first, 0% for the second.

Going from Cc1nc2c(cnn2C)cc1CCc1ccccc1 to O=C1O/C(=C2\OC(=O)c3ccccc32)c2ccccc21, the growth inhibition rises from 2% to 9%.

Going from S=C(NCc1ccccc1)[S][Sb]([S]C(=S)NCc1ccccc1)[c]1ccccc1 to Clc1ccc(CNc2ccc(Br)cc2)cc1, the growth inhibition falls from 1% to 0%.

First: CCC(C)CNCCCCCNc1cc(OC)cc2cccnc12 (stereo not given)
Second: CCN(CC)C(=O)CCCCC(=O)OC(C)C
The growth inhibition of the first is higher: 37% for the first, 0% for the second.

First: Cc1[nH]c(=O)[nH]c(=O)c1CN(C)Cc1cc(Cl)cc(Cl)c1O
Second: Cc1csc2[n+]1C(=O)/C(=C\c1ccc([N+](=O)[O-])cc1)S2
The growth inhibition of the first is lower: -4% for the first, 30% for the second.

Compared with CC1NS(=O)(=O)N(C)C1=O (stereo not given), CC(=O)O/N=C1/CCC2C3CC=C4CC(OC(C)=O)CCC4(C)C3CCC12C (stereo not given) is lower in growth inhibition: 3% for the first, 0% for the second.

Compared with COc1ncnc2nc(SC)[nH]c12, Cc1cnc(C#N)c(C#N)n1 is higher in growth inhibition: -1% for the first, 2% for the second.

In the case of C=C1C(=O)C23OC2C1CCC(=O)C1(C)CC[C@H](OC(C)=O)C(C)(C)[C@H]1CC3O (stereo not given in full), the growth inhibition is reported as 86% (active).
For COc1nc(N)c(N=O)c(OCc2ccccc2)n1, the growth inhibition was 83% (active).

same assay, conditions: S. cerevisiae rad50 strain growth inhibition; at 50.0 µM (retest, dose inferred, filed as 5.0); stronger effect = higher value

Compared with O=C(O)CCCCCCCCCCOc1ccc(Cl)cc1Cl, O=c1cc(CSc2ccc(Cl)cc2)occ1O is higher in growth inhibition: -8% for the first, 32% for the second.

Going from C=C(CN1CCCC1)C(=O)c1ccc(OC)cc1 to CNC(=O)OCc1c(COC(=O)NC)c(-c2ccc(OC)cc2)n2c1CCC2, the growth inhibition rises from 22% to 33%.

Compared with CCCCC(=S)N1CCN(c2ccccc2)CC1, CCc1cccc(C)c1NC(=O)C(=O)CC(=O)c1ccccc1Cl is higher in growth inhibition: -8% for the first, -1% for the second.

Compared with CCN(CC)C(=S)N/N=C/c1cc(OC)ccc1O, CCC(C)CNCCCCCNc1cc(OC)cc2cccnc12 (stereo not given) is higher in growth inhibition: 65% for the first, 67% for the second.

First: COc1ccc2c(c1)CN1C(CCC3c4ccccc4NC31)C2 (stereo not given)
Second: COc1ccc2c(c1)C(Br)CCC(Br)C2=O (stereo not given)
The growth inhibition of the first is higher: 16% for the first, 2% for the second.

First: O=C(O)c1cc2c3ccccc3sc2c2ccccc12
Second: O=S(Nc1ccccc1Br)c1ccccc1 (stereo not given)
The growth inhibition of the first is lower: 4% for the first, 10% for the second.

Compared with Cc1cc(OCCl)ccc1[N+](=O)[O-], Cc1ccc2c(c1)[n+]([O-])c(N)n[n+]2[O-] is higher in growth inhibition: 26% for the first, 61% for the second.

Going from Cc1c2c(c(C)c3c1OC(C)(C)CC3)OC(C)(C)CC2 to CC(=O)O/N=C1/CCC2C3CC=C4CC(OC(C)=O)CCC4(C)C3CCC12C (stereo not given), the growth inhibition rises from -4% to 69%.

Compared with Cc1nc2c(cnn2C)cc1CCc1ccccc1, O=C1O/C(=C2\OC(=O)c3ccccc32)c2ccccc21 is higher in growth inhibition: 16% for the first, 22% for the second.

First: O=CCCCc1cc2c(cc1Br)CCC2
Second: CNC(=O)NC(c1cc(OC)c(OC)c(OC)c1)c1cc2c(cc1O)OCO2 (stereo not given)
The growth inhibition of the first is higher: 62% for the first, -9% for the second.

Going from CC1NS(=O)(=O)N(C)C1=O (stereo not given) to COc1ncnc2nc(SC)[nH]c12, the growth inhibition rises from -5% to -2%.

Going from CCN(CC)C(=O)CCCCC(=O)OC(C)C to Cc1cnc(C#N)c(C#N)n1, the growth inhibition rises from -12% to 10%.

In the case of CCCCC(=O)N/N=C(\C)[C@]1(O)Cc2c(O)c3c(c(O)c2[C@@H](OC2CC(N)C(O)C(C)O2)C1)C(=O)c1c(OC)cccc1C3=O (stereo not given in full), the growth inhibition is reported as 97% (active).
For C=C1C(=O)C23OC2C1CCC(=O)C1(C)CC[C@H](OC(C)=O)C(C)(C)[C@H]1CC3O (stereo not given in full), the growth inhibition was 79% (active).
For Cc1nc(N)sc1N=Nc1ccc(Cl)cc1Cl, the growth inhibition was 90% (active).
With COC(=O)c1nnc(C(=O)OC)c2c1[nH]c1ccccc12 the growth inhibition was 77% (active).
With CC(=O)c1c2c(cc3c1CC1(C3)Cc3cc4c(c(C(=O)O)c3C1)CCC4)CCC2 (stereo not given) the growth inhibition was 94% (active).
For CCCCCCCCCCC(NC(C)=O)(C(=O)OCC)C(=O)OCC, the growth inhibition was 98% (active).
For COc1nc(N)c(N=O)c(OCc2ccccc2)n1, the growth inhibition was 97% (active).
In the case of Cc1ccc(O)c(C(C)(C)c2ccccc2)c1, the growth inhibition is reported as 77% (active).
For CCOC(=O)NN(C(=O)OCC)c1ccc(N=Nc2ccc(OC)cc2)n1C, the growth inhibition was 84% (active).
With S=C(NCc1ccccc1)[S][Sb]([S]C(=S)NCc1ccccc1)[c]1ccccc1 the growth inhibition was 95% (active).
In the case of CCCCCCCSCc1nc2ccccc2c(C)[n+]1[O-], the growth inhibition is reported as 99% (active).
In the case of Cc1[nH]c(=O)[nH]c(=O)c1CN(C)Cc1cc(Cl)cc(Cl)c1O, the growth inhibition is reported as 70% (active).
For O=C(N/C(=C\c1cccc([N+](=O)[O-])c1)c1nc2ccccc2s1)c1ccccc1, the growth inhibition was 98% (active).
With Cc1csc2[n+]1C(=O)/C(=C\c1ccc([N+](=O)[O-])cc1)S2 the growth inhibition was 74% (active).
With CC(C)c1ccc2c(c1)CCC1C(C)(C(=O)O)CCCC21C (stereo not given) the growth inhibition was 97% (active).
With Clc1ccc(CNc2ccc(Br)cc2)cc1 the growth inhibition was 82% (active).

Source: PubChem BioAssay (NCI)
